Data as given in the supplement of paper PMC7156485.

Tests used:
Conditions in all cases: concentration: 10 µM; 24 h
HCC1569 [1] = test: cell number relative to DMSO (% of DMSO); higher = more cells (less growth inhibition / toxicity)
Procedure, shortened: (§1)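 HCC1569 and TDF cells were seeded at 800 per well in 384-well plates in RPMI with 10% FBS and treated with compounds at 10 µM for 24 h at 37 °C, in triplicate. After fixation in 3.7% formaldehyde, cells were stained with a rabbit anti-H1.0 antibody, an AlexaFluor 647 secondary and DAPI, and six fields per well were imaged at ×10. H1.0 nuclear intensity or cell number is given as percent of the plate control, using the median of replicates, with HCC1569 values smoothed for positional effects.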

TDF [2] = test: as above
Procedure, shortened: as §1

TDF [3] = test: H1.0 immunofluorescence intensity relative to DMSO (% of DMSO); higher = stronger H1.0 induction, active = 120 or more
Procedure, shortened: as §1

HCC1569 [4] = test: H1.0 immunofluorescence intensity relative to DMSO (% of DMSO); higher = stronger H1.0 induction, active = 140 or more
Procedure, shortened: as §1
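For H1.0 immunofluorescence intensity relative to DMSO in this document: TDF is a line of transformed human dermal fibroblasts of mesenchymal origin.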
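For cell number relative to DMSO in this document: TDF denotes transformed human dermal fibroblasts of mesenchymal origin.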

SMILES	cell number (HCC1569 [1])	cell number (TDF [2])	H1.0 immunofluorescence intensity (TDF [3])	H1.0 immunofluorescence intensity (HCC1569 [4])
c1ccc(-c2cnc(Nc3ccc(OCCN4CCCC4)cc3)s2)cc1 [Flt-3 Inhibitor III]	80.3	74.2	97.1 (inactive)	150 (active)
CC(=O)SCC(Cc1ccccc1)C(=O)NCC(=O)OCc1ccccc1 (centres undefined) [Racecadotril]	103	117	91.5 (inactive)	104 (inactive)
Nc1nc2ccc(OC(F)(F)F)cc2s1 [Riluzole]	98.4	98.6	94.6 (inactive)	94.6 (inactive)
CCC1C(=O)OCC1Cc1cncn1C.O=[N+]([O-])O (centres undefined) [Pilocarpine nitrate]	98	86.9	98.7 (inactive)	107 (inactive)
COc1cccc(/C=N/CC/N=C/c2cccc(OC)c2[O-])c1[O-].[Cl-].[Mn+2]	99.1	98.1	99.4 (inactive)	108 (inactive)
O=C(NOCC1CC1)c1ccc(F)c(F)c1Nc1ccc(I)cc1Cl	77.6	71	93.3 (inactive)	116 (inactive)
COCCc1ccc(OCC(O)CNC(C)C)cc1.COCCc1ccc(OCC(O)CNC(C)C)cc1.O=C(O)C(O)C(O)C(=O)O (racemic)	99.5	106	95.6 (inactive)	108 (inactive)
COc1cc2c(cc1OC)-c1cc3ccc(OC)c(OC)c3c[n+]1CC2.[Cl-] [Palmatine chloride]	100	108	96.1 (inactive)	88.6 (inactive)
Cl.NC1(C(=O)O)CC1 [1-Aminocyclopropanecarboxylic acid hydrochloride]	100	102	96.5 (inactive)	100 (inactive)
CC(NC(CCc1ccccc1)C(=O)O)C(=O)N1CCCC1C(=O)O (centres undefined) [Enalaprilat]	98.7	86.2	104 (inactive)	96.9 (inactive)
CCCCCCCCCCCCCCCC(=O)NCC(COP(=O)([O-])OCC[N+](C)(C)C)OC (racemic) [rac-2-Methoxy-3-hexadecanamido-1-propylphosphocholine]	75.4	65	185 (active)	142 (active)
